Experimental data taken from PubChem BioAssay (NCI).
Compounds without any hit were thinned out: in the full panel of roughly 83,000, 20% have a hit.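 Negative percent growth values reflect cell death: -40 means 40% of the cells present at the start died, and -100 means all died.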 Values without a mark were called inactive. Calls of active or inactive are those of the source. Rule for the calls: active = growth percent below 10; inactive = the rest.

Key:
Assay in all cases: NCI-60 one-dose screen, 48 h (100 = growth as untreated, 0 = no growth, -100 = all killed)
Conditions in all cases: 10 µM unless noted
[1] = tested on: NCI-H23 lung
[2] = tested on: NCI-H226 lung
[3] = tested on: NCI-H322M lung
[4] = tested on: HOP-62 NSCLC
[5] = tested on: NCI-H460 lung
[6] = tested on: HOP-92 NSCLC
[7] = tested on: NCI-H522 lung
[8] = tested on: A549/ATCC NSCLC
[9] = tested on: 786-0 renal
[10] = tested on: COLO 205 colon

| SMILES | growth [1] | growth [2] | growth [3] | growth [4] | growth [5] | growth [6] | growth [7] | growth [8] | growth [9] | growth [10] |
| --- | --- | --- | --- | --- | --- | --- | --- | --- | --- | --- |
| CCOC(=O)c1ccc(NC2=C(Cl)C(=O)c3nc(C)ccc3C2=O)cc1 | 52% | 85.5% | 96.7% | 113% | 79.3% | 103% | 24.1% | 94.3% | 55.5% | 58.9% |
| Oc1[nH]c2ccc(Cl)cc2c1N=Nc1nc(N=Nc2c(O)[nH]c3ccc(Cl)cc23)nc(N2CCOCC2)n1 | 17.2% | 57.3% | 78.1% | 37.6% | 88.2% | 26% | 5.09% (active) | 101% | 73.7% | 48.7% |
| Brc1cccc(-c2cc(-c3cnc4c(c3)OCCO4)n[nH]2)c1 | 52.4% | 65.6% | 45.2% | 65% | 17.4% | 101% | 19.6% | 36.8% | 79% | 34.9% |
| CC[C@]12C=CCN3CC[C@@]4(c5ccc(OC)cc5N(C)[C@H]4[C@@](O)(C(=O)OC)[C@@H]1OC(=O)CCN1CCc4ccccc4C1)[C@@H]32 | 81.9% | 98.9% | 96.1% | 87.5% | 96.8% | 40.1% | 101% | 87.8% | 92.7% | 74.3% |
| COc1cc(-c2nc(-c3ccccc3)[nH]c2-c2ccnc(NCCCNS(=O)(=O)c3cccc(F)c3)n2)ccc1F | 101% | 83.9% | 102% | 130% | 94.2% | 134% | 85.4% | 87.1% | 98.4% | 93% |
| Cc1csc(/N=C(N)/N=C(\N)c2cccc(Br)c2)n1 | 89.1% | 88.9% | 95.6% | 85.3% | 98.1% | 69.9% | 80% | 101% | 97.3% | 95.3% |
| C=C(C)[C@@H]1CC[C@]2(COCCCNCCCN)CC[C@]3(C)[C@H](CC[C@@H]4[C@@]5(C)CC[C@H](O)C(C)(C)[C@@H]5CC[C@]43C)[C@@H]12 | -64.7% (active) | 4.38% (active) | -90.2% (active) | -51.3% (active) | -77.3% (active) | -76.2% (active) | -54.6% (active) | -48.7% (active) | -81.3% (active) | -65.9% (active) |
| Cc1ccc([C@H]2c3[nH]c4ccccc4c3C[C@H]3C(=O)N(CCCCCCC(=O)NO)CC(=O)N23)s1 | 77.6% | 94% | 67.4% | 68% | 57.3% | 51.2% | 41.1% | 85.5% | 89.3% | 67.9% |
| CN1CCC[C@]2(C)[C@H]3CC[C@@H]4[C@@H]5[C@H]6OC[C@@]5(CCC6(C)C)CC[C@@]4(C)[C@]3(C)CC[C@H]2C1(C)C | 91% | 93.2% | 87.8% | 94.2% | 1.69% (active) | 50.6% | 96.3% | 71.7% | 84.4% | -8.01% (active) |
| CCC1=Cc2c(OC)cccc2OC12C=Cc1c(OC)cccc1O2 (stereo not given) | 39.7% | 58.3% | 43.9% | 43.2% | 7.72% (active) | 44% | 14.4% | 25.3% | 50.1% | 17.2% |
| O=C1Nc2ccccc2/C1=C/c1ccc(OCC(=O)c2ccccc2)cc1 | 101% | 89% | 98% | 99.7% | 102% | 97.1% | 104% | 99.5% | 107% | 117% |
| COc1cc(NC(=O)Nc2cccc(-c3cc(=O)c4c(OC)c(OC)c(OC)cc4o3)c2)cc(OC)c1OC | 34.6% | 49.7% | 64.4% | 49.7% | 31.5% | -8.97% (active) | 39.6% | 57.2% | 35.3% | 58.1% |
| O=C(/C=C/c1ccccc1Cl)Nc1ncc(Cc2cc(Cl)ccc2Cl)s1 | 50.9% | 39.4% | 48.5% | 22% | 8.08% (active) | 35.4% | 12.3% | 40% | 33.3% | 5.37% (active) |
| CC(C)Sc1nc(-c2ccccc2)c(C#N)c(N2CCOCC2)n1 | 65% | 55.1% | 38.1% | 63.7% | 42.2% | 73.2% | 82.5% | 37.2% | 11.9% | 74% |
| CC(C)NC(=O)c1cc(-c2ccc(NC(=O)Nc3ccc(F)c(C(F)(F)F)c3)cc2)nc2cccnc12 | 93.2% | 94.8% | 107% | 80.8% | 86.4% | 90.1% | 87.4% | 86.8% | 88.3% | 114% |
| CN(C)CC(=O)Nc1nc(-c2cccc(NS(=O)(=O)c3cccc4c(N(C)C)cccc34)c2)cs1 | 75.6% | 74.1% | 96.2% | 103% | 92.4% | 60.8% | 76.7% | 80.1% | 90.5% | 104% |
| Brc1ccc(-c2cc(-c3ccc4c(c3)OC=CO4)n[nH]2)s1 | 87.4% | 95.1% | 96.2% | 82% | 96.4% | 99.7% | 73.8% | 89.9% | 104% | 97.1% |
| NC1[C@H]2CN(c3cnc(C(=O)Nc4cc(F)cc5cccnc45)cn3)C[C@@H]12 (stereo not given in full) | 84.5% | 85.1% | 6.79% (active) | 82.4% | 92.1% | 24.8% | 46.6% | 92.1% | 75.2% | 18.5% |
| CCc1cc2c(cc1Cl)nc1c(=O)[nH]c(=O)nc-1n2CCOCC(C)(C)C | 72.1% | 41.2% | 63.7% | 104% | 56.4% | 110% | 70.5% | 75.5% | 81.1% | 58.2% |
| CN1CCN(c2ccc(Nc3nc(NCCCNS(=O)(=O)c4cccc(F)c4)c4sccc4n3)cc2)CC1 | 84% | 112% | 68% | 96.6% | 19.9% | 58.7% | -1.42% (active) | 44.8% | -24.1% (active) | 27.1% |
| C#CCOc1ccccc1C(OC(=O)c1ccccc1)C(=O)NC(C)(C)C(C)(C)C (stereo not given) | 82.4% | 82.1% | 90.4% | 88.4% | 89.7% | 71% | 73.4% | 74% | 84.7% | 85.1% |
| Cc1ccc(NC2=C(Cl)C(=O)c3nc(C)ccc3C2=O)c(C)c1 | -49.9% (active) | 23.2% | 36.7% | 47.2% | 46.2% | 84.7% | -38.3% (active) | 46.5% | 23.7% | 98% |
| Cc1ccc(/C=N/Nc2nc(Nc3ccccc3)nc(Nc3ccc(S(N)(=O)=O)cc3)n2)cc1 | 76.7% | 79.3% | 90.8% | 86.8% | 54.7% | 112% | 89.5% | 83.2% | 46.9% | 83.9% |
| CN1c2ccccc2Sc2cc(/C=N/Nc3ccnc4cc(Cl)ccc34)ccc21 | 91.6% | 90.5% | 107% | 96.6% | 104% | 82.1% | 99.2% | 83.3% | 89.3% | 101% |
| O=C(CCCCCCNC(=O)C(O)(O)C(F)(F)F)Nc1ncc(-c2ccccc2)s1 | -1.99% (active) | 14.9% | 3.47% (active) | -6.52% (active) | 2.92% (active) | -19.4% (active) | -38.1% (active) | -12.9% (active) | 17.1% | -73.3% (active) |
| Brc1ccc2[nH]cc(-c3nn4cc(-c5nccs5)nc4s3)c2c1 | 31.2% | 50.5% | 51.5% | 12.8% | -45.3% (active) | -28.1% (active) | 67.6% | 4.76% (active) | -74.5% (active) | 11% |
